The results in this text go back to PubChem BioAssay.

The subject of experiment [1] is Wnt5a (protein binding on small-molecule microarray). In words: small molecules binding Wnt5a protein – biophysical, small-molecule microarray, 635/667 nm fluorescence, primary screen (AID 1142).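 Note: fluorescence read at 667 nm with signal to noise per printed feature.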 The conditions noted are these: 635 nm fluorescence, higher = more signal.
Experiment [2] is described as follows: ATP-based viability of Huh7 replicon cells – cell-based, CellTiter-Glo luminescence, basal, 48 h, cytotoxicity control for HCV replication inhibitor project, primary screen (AID 1143).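 Note: Huh7 hepatoma cells carrying a hepatitis C replication reporter with no stimulus; test concentration not given here.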 The conditions noted are these: higher = more signal, called active from +8 up or from −8 down. In general terms: A replicon is a self-replicating genome or part of one, used to study replication in cells.

Experiment [3] can be described thus: Pseudomonas biofilm growth suppression – PAO1 strain, BacTiter-Glo luminescence, LB-PBS, primary screen (AID 1144). The conditions noted are these: P. aeruginosa PAO1 biofilm, 12 h, higher = more signal.
A short description of experiment [4]: basal CRE-LacZ reporter activity in PC12 – cell-based, unstimulated, primary screen (AID 1145). The conditions noted are these: no forskolin, luminescence, 4.5 h, higher = more signal, called active from +8 up or from −8 down.
A short description of experiment [5]: forskolin-driven CRE-LacZ activity in PC12 – cell-based, CRE-LacZ reporter, forskolin-stimulated, primary screen (AID 1146).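 Note: PC12 cells with 6xCRE LacZ reporter stimulated by forskolin 10 µM; beta-galactosidase reporter signal reflecting CREB driven transcription.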 The conditions noted are these: luminescence, 4.5 h, higher = more signal, called active from +8 up or from −8 down.
Experiment [6] has as its target Streptavidin (Streptomyces avidinii) (UniProt P22629). As to the kind of experiment: compounds binding control protein streptavidin – biophysical, small-molecule microarray, 635/667 nm fluorescence, artefact control for SMM compound annotation, primary screen (AID 1147).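 Note: signal reflects streptavidin binding to arrayed compounds as a control protein.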 The conditions noted are these: higher = more signal.
Experiment [7] in a line: probe aInhba binding on compound microarray – biochemical, small-molecule microarray, 635/667 nm fluorescence, primary screen (AID 1148).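 Note: score merges 667nm spot fluorescence with signal-to-noise for antibody binding to printed compounds.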 The conditions noted are these: higher = more signal.
The target of experiment [8] is Torsin-1A (Homo sapiens) (UniProt O14656). As to the kind of experiment: TOR1A wild-type binding on microarray – cell lysate, small-molecule microarray, lysate, 635/667 nm, primary screen (AID 1149). The conditions noted are these: COS7 hTOR1A-WT lysate, 635 nm fluorescence, higher = more signal.
Chain of Torsin-1A (Homo sapiens) (O14656 whole entry, looked up): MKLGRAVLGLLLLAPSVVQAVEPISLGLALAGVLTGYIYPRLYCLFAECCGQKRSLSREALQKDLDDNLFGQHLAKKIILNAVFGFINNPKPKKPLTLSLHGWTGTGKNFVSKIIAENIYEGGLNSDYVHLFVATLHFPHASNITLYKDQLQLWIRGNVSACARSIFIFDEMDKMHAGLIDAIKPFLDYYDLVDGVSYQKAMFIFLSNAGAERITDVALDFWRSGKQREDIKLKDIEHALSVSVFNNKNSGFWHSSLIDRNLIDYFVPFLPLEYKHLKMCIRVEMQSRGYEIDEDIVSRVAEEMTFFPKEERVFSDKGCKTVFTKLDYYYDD
Experiment [9] has the same target. In words: torsin A mutant lysate binding on microarrays – cell lysate, small-molecule microarray, COS7 lysate, 635/667 nm fluorescence, primary screen (AID 1150).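 Note: score pools 667 nm emission and signal to noise measuring lysate protein binding.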 The conditions noted are these: COS7 hTOR1A mutant lysate, 635 nm fluorescence, higher = more signal.
Experiment [10] relates to Sonic hedgehog protein (Shh). In words: Sonic hedgehog microarray binding compounds – biochemical, small-molecule microarray, 635/667 nm fluorescence, primary screen (AID 1151).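 Note: Shh protein binding to compounds spotted on small-molecule microarray slides; score combines spot fluorescence intensity with signal-to-noise across triplicate slides.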 The conditions noted are these: 635 nm fluorescence, higher = more signal.

Calls of active or inactive are those of the source. Unless noted, the rule behind the calls is not given here.

Chain of Streptavidin (Streptomyces avidinii) (P22629 whole entry, looked up): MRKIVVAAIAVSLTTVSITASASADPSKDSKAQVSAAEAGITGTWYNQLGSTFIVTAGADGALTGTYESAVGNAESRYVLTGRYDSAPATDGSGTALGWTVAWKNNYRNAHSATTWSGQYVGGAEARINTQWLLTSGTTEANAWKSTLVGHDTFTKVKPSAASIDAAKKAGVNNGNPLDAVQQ

In the case of `CO[C@H]1COC(=O)[C@@H](C)COC(=O)[C@@H](OCc2ccccc2)C=C[C@@H]1C`, the composite z-score in experiment [1] was 0.007; in [6] it was -0.136; in experiment [7], -0.016; in experiment [8], 0.743; in [9] it was -0.253; in experiment [10] it was 0.214. The z-score was -0.0174 (inactive) in experiment [2], 0.304 (inactive) in experiment [3], -0.0293 (inactive) in [4] and -0.803 (inactive) in experiment [5].
Turning to `COc1cccc([C@H]2Oc3ccc(OC)cc3C(=NO[C@H](C)c3cn([C@H](CO)Cc4ccccc4)nn3)[C@@H]2O)c1`, the composite z-score in experiment [1] was -0.0943; in experiment [6], -0.706; in experiment [7], -0.104; in experiment [8] it was -0.0667; in experiment [9], 1.44; in experiment [10], 0.326. Besides, the z-score is 0.474 (inactive) in experiment [2], 0.829 (inactive) in [3], 3.87 (inactive) in experiment [4] and -0.345 (inactive) in [5].
Turning to `CCOC(=O)[C@H](Cc1ccccc1)NC(=O)CCC1CC(OC(=O)NCCc2ccc(F)cc2)CC2(CCCC(COC(=O)NCc3ccccc3)O2)O1` (stereo not given in full), the composite z-score was 0.0738 in experiment [1]; 0.606 in [6]; 0.0074 in experiment [7]; 0.409 in [8]; 0.129 in experiment [9]; 0.952 in experiment [10]. Further, the z-score in experiment [2] is -0.471 (inactive); in experiment [3] it was 0.0402 (inactive); in experiment [4] it was 0.824 (inactive); in [5], 1.63 (inactive).
`COC(=O)[C@@H]1CC[C@H](C)[C@@H](c2ccc(C)cc2)N1C(=O)c1ccc(C=NOCC[C@@H]2C=C[C@H](OC(C)=O)[C@@H](COC(C)=O)O2)cc1`: the composite z-score in [1] was 0.133; in experiment [6], 0.342; in experiment [7], -0.0477; in experiment [8], 0.612; in experiment [9], 0.481; in experiment [10], 0.681. The z-score was -0.689 (inactive) in experiment [2], 0.637 (inactive) in experiment [3], 4.56 (inactive) in experiment [4] and -0.0189 (inactive) in [5].
For the compound `CCC=CCCC(OC(=O)c1ccc(Br)cc1)C1=CCCCC1=O` (stereo not given), the composite z-score in experiment [1] is -0.0451; in experiment [6], 0.148; in [7], -0.195; in experiment [8], 1.08; in experiment [9], 1.87; in experiment [10], 1.46. The z-score was -1.29 (inactive) in experiment [2], 1.45 (inactive) in experiment [3], -0.158 (inactive) in experiment [4] and 3.09 (inactive) in [5].
Turning to `CC(=O)Nc1ccc([C@@H]2N[C@H](C(=O)O)CC[C@H]2C)cc1`, the composite z-score in experiment [1] is 0.101; in [6] it was -0.0013; in experiment [7], -0.101; in experiment [8], 0.746; in experiment [9] it was 0.371; in [10] it was 0.2. The z-score in experiment [2] is 0.138 (inactive); in experiment [3], -1.51 (inactive); in experiment [4], -0.884 (inactive); in [5], -1.21 (inactive).
For `COC(=O)CC=C[C@@H](C)[C@@H](C=NO[C@@H]1O[C@H](COC(C)=O)[C@@H](OC(C)=O)[C@H](OC(C)=O)[C@H]1OC(C)=O)NS(=O)(=O)c1ccc(C)cc1`, the composite z-score is -0.0003 in experiment [1]; -0.909 in [6]; 0.0086 in experiment [7]; 0.514 in experiment [8]; 0.311 in experiment [9]; 0.629 in experiment [10]. The z-score in experiment [2] is 0.0322 (inactive); in [3] it was -0.202 (inactive); in experiment [4], 7.64 (inactive); in experiment [5], 1.02 (inactive).
Turning to `CC(C)(C)N1C(=O)[C@H]2[C@H]3[C@H](O)[C@H](O)CC(=O)[C@@H]3CC[C@H]2C1=O`, the composite z-score in experiment [1] is -0.0326; in experiment [6] it was 0.179; in [7], -0.109; in experiment [8] it was 0.236; in experiment [9], 0.261; in experiment [10], 0.525. The z-score in experiment [2] is -1.07 (inactive); in experiment [3], -0.25 (inactive); in experiment [4], -0.93 (inactive); in [5], -0.785 (inactive).
Regarding `C[C@H]1Cc2c(COc3ccccc3)nc3c(c2CO1)CN(CCOc1ccccc1)CC3`, the composite z-score in [1] is 0.0543; in experiment [6] it was 0.426; in [7], -0.157; in experiment [8], 0.53; in [9], 0.217; in experiment [10], 1.21. Also, the z-score in experiment [2] is -0.491 (inactive); in experiment [3], -1.96 (inactive); in experiment [4], 3.54 (inactive); in experiment [5], -0.632 (inactive).
Take `C[C@H]1CC[C@H]2C(=O)O[C@H](COc3ccc(C(C)(C)C)cc3)CN2[C@@H]1c1ccc(Br)cc1`: the composite z-score in experiment [1] is -0.185; in experiment [6], 0.0762; in experiment [7], -0.0021; in experiment [8], 0.188; in [9], 0.3; in [10] it was 0.48. The z-score in [2] is -1.47 (inactive); in experiment [3], -0.239 (inactive); in experiment [4] it was 1.72 (inactive); in experiment [5] it was -0.466 (inactive).
Regarding `O=C1CCCC=C1C(O)CCCCBr` (stereo not given), the composite z-score in [1] was 0.0756; in experiment [6], 1.51; in experiment [7], -0.0523; in [8] it was 0.201; in experiment [9], 0.686; in experiment [10], 0.333. Also, the z-score in experiment [2] was -3.99 (inactive); in experiment [3] it was -0.548 (inactive); in experiment [4], 1.37 (inactive); in experiment [5], 27 (active).
For the compound `CCC(=O)[C@@]1(O)C(=O)N2C(=C3C(=O)OCC[C@@H]31)N(Cc1ccccc1)C(C)=C(C(=O)OC)[C@H]2c1ccccc1`, the composite z-score in experiment [1] is -0.308; in [6] it was 0.565; in experiment [7], 0.0633; in experiment [8] it was 0.578; in [9] it was 0.224; in experiment [10], 0.438. Moreover, the z-score in [2] is 0.321 (inactive); in experiment [3], -1.51 (inactive); in experiment [4], 0.513 (inactive); in experiment [5] it was -0.205 (inactive).
In the case of `COc1ccc(O[C@H]2C=C[C@@H](c3ccccc3)O[C@@H]2CON=CC[C@@H]2C=C[C@H](OC(C)=O)[C@@H](COC(C)=O)O2)cc1`, the composite z-score is 0.0129 in experiment [1]; 3.65 in [6]; -0.176 in experiment [7]; -0.107 in experiment [8]; -0.26 in experiment [9]; 0.328 in experiment [10]. The z-score in [2] is -1.06 (inactive); in experiment [3], -0.705 (inactive); in experiment [4], 1.15 (inactive); in [5] it was 0.222 (inactive).
Consider `O=C1CCCC(C2=CCCCC2=O)C1` (stereo not given), for which the composite z-score in experiment [1] was 0.18; in experiment [6] it was -0.15; in experiment [7], -0.0288; in experiment [8], 0.217; in experiment [9], 0.37; in [10] it was 0.626. The z-score was 0.211 (inactive) in [2], 0.0656 (inactive) in experiment [3], 0.019 (inactive) in experiment [4] and -0.222 (inactive) in [5].
In the case of `C[C@@H]1CC[C@H]2C(=O)O[C@@H](COc3ccc(C(C)(C)C)cc3)CN2[C@@H]1c1ccc(Br)cc1`, the composite z-score was -0.176 in experiment [1]; -0.259 in experiment [6]; -0.0987 in [7]; -0.351 in [8]; -0.188 in experiment [9]; -0.445 in experiment [10]. Moreover, the z-score in experiment [2] is 0.301 (inactive); in [3], 0.256 (inactive); in [4] it was 0.764 (inactive); in experiment [5], 0.403 (inactive).
